Laboratory results from the supplement of paper PMC10849652.
Of roughly 8,800 targets only a part is listed; those with a hit were picked by preference. About 0.5% of all pairs of compound and target were hits.

Legend:
Experiment in all cases: log2 fold change, soluble protein after heating vs DMSO (PISA); higher = thermal stabilisation; K562 lysate, 10 uM; active = over 0.2 and 3.5 SD of the protein, either way, in both replicates (recomputed)
ibrutinib = compound: C=CC(=O)N1CCC[C@@H](n2nc(-c3ccc(Oc4ccccc4)cc3)c3c(N)ncnc32)C1 [ibrutinib]
How it was run: (§1)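 To prepare the extract, K562 pellets were dounce-homogenised in PBS pH 7.4 with 1 mM MgCl2, giving crude material at 1 mg/mL protein. This was treated with 10 μM compound for 30 min, then heated in aliquots for 3 min over 48°C-58°C before pooling and addition of NP-40 to 0.5% at 4°C. Centrifugation at 21,000xg for 90 min left soluble protein in the supernatant, which TMTpro 16plex LC-MS/MS quantified with equalised channel sums. Results are log-two fold changes in thermal stability compared with solvent controls, from duplicates.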

[1] = compound: CC(=O)c1cnc2ccc(-c3cc(Cl)c(O)c(Cl)c3)nc2c1N[C@H]1CC[C@H](CN(C)C)CC1
How it was run: as §1

ralimetinib = compound: CC(C)(C)Cn1c(N)nc2ccc(-c3[nH]c(C(C)(C)C)nc3-c3ccc(F)cc3)nc21 [ralimetinib]
How it was run: as §1

[2] = compound: CC(C)(O)CC(=O)NCCn1ccc2ncnc(Nc3ccc(Oc4cccc(C(F)(F)F)c4)c(Cl)c3)c21
How it was run: as §1

[3] = compound: CC(C)C1=C2N=C(C=C(N2N=C1)NCC3=CC=CC=C3)NCCCCCCN
How it was run: as §1

[4] = compound: CC1=C(C(CC(=O)N1)C2=CC=C(C=C2)C(F)(F)F)C(=O)NC3=C(C=C4C(=C3)C=NN4)F
How it was run: as §1

[5] = compound: CC1=C(C2=C(C=C1)C(=O)C3=CC=CC=C3N2CCCN)C
How it was run: as §1

[6] = compound: CC1=C(C=C(C=C1)NC(=O)C2=CC(=CC=C2)C(C)(C)C#N)NC3=CC4=C(C=C3)N=CN(C4=O)C
How it was run: as §1

[7] = compound: CC1=C(C=C(C=C1)NC(=O)C2=CC(=CC=C2)N(C)C)NC(=O)C3=CC=C(C=C3)O
How it was run: as §1

[8] = compound: CC1=CC=C(C=C1)SC2=C3C=C(SC3=CN=C2)C(=O)N
How it was run: as §1

vemurafenib = compound: CCCS(=O)(=O)Nc1ccc(F)c(C(=O)c2c[nH]c3ncc(-c4ccc(Cl)cc4)cc23)c1F [vemurafenib]
How it was run: as §1

[9] = compound: CCCS(=O)(=O)Nc1ccc(F)c(C(=O)c2c[nH]c3ncc(Cl)cc23)c1F
How it was run: as §1

barasertib = compound: CCN(CCCOc1ccc2c(Nc3cc(CC(=O)Nc4cccc(F)c4)[nH]n3)ncnc2c1)CCOP(=O)(O)O [barasertib]
How it was run: as §1

[10] = compound: CC[C@@H]1C(=O)N(C)c2cnc(Nc3ccc(C(=O)NC4CCN(C)CC4)cc3OC)nc2N1C1CCCC1
How it was run: as §1

volasertib = compound: CC[C@@H]1C(=O)N(C)c2cnc(Nc3ccc(C(=O)N[C@H]4CC[C@H](N5CCN(CC6CC6)CC5)CC4)cc3OC)nc2N1C(C)C [volasertib]
How it was run: as §1

[11] = compound: CCn1c(C(=O)N(C2CC2)C2CC2)cc2c3c(ncn3C)c(Nc3cc(C)n(C)n3)nc21
How it was run: as §1

[12] = compound: CCn1cc(-c2ccnc3[nH]c(-c4cccc(CN(C)C)c4)cc23)c(-c2ccc(NC(=O)N(C)C)cc2)n1
How it was run: as §1

[13] = compound: CN1CCC(CNc2ccc3ncc(-c4cccc(OC(F)(F)F)c4)n3n2)CC1
How it was run: as §1

saracatinib = compound: CN1CCN(CCOc2cc(OC3CCOCC3)c3c(Nc4c(Cl)ccc5c4OCO5)ncnc3c2)CC1 [saracatinib]
How it was run: as §1

sotrastaurin = compound: CN1CCN(c2nc(C3=C(c4c[nH]c5ccccc45)C(=O)NC3=O)c3ccccc3n2)CC1 [sotrastaurin]
How it was run: as §1

Measured: log2 fold change

MOSPD2 (UniProt Q8NHP6)
Sequence of UniProt Q8NHP6 (Q8NHP6 whole entry, looked up): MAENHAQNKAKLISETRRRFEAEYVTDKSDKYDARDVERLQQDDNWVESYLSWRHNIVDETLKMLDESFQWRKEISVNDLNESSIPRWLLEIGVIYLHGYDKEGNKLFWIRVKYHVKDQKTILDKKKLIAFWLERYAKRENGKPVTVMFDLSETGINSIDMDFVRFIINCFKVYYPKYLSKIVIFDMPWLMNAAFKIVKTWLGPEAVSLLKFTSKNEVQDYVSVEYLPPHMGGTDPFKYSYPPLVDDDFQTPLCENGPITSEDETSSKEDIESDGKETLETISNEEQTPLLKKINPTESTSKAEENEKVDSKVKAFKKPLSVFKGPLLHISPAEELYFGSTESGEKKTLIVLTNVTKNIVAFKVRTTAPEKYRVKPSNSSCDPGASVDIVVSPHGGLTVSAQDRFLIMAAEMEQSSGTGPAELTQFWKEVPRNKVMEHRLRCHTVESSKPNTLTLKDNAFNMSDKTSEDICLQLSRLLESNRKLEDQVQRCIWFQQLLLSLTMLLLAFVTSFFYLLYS
inactive: ibrutinib -0.023 | [1] 0.019 | ralimetinib 0.023 | [2] 0.067 | [3] 0.028 | [4] -0.049 | [5] 0.009 | [6] -0.037 | [7] -0.012 | [8] 0.017 | vemurafenib 0.003 | [9] 0.008 | barasertib -0.007 | [10] 0.158 | volasertib -0.014 | [11] 0.039 | [12] -0.054 | [13] 0.004 | saracatinib 0.043 | sotrastaurin 0.076

KLC1 isoform 6 (UniProt Q07866)
Sequence of UniProt Q07866 (Q07866 whole entry, looked up): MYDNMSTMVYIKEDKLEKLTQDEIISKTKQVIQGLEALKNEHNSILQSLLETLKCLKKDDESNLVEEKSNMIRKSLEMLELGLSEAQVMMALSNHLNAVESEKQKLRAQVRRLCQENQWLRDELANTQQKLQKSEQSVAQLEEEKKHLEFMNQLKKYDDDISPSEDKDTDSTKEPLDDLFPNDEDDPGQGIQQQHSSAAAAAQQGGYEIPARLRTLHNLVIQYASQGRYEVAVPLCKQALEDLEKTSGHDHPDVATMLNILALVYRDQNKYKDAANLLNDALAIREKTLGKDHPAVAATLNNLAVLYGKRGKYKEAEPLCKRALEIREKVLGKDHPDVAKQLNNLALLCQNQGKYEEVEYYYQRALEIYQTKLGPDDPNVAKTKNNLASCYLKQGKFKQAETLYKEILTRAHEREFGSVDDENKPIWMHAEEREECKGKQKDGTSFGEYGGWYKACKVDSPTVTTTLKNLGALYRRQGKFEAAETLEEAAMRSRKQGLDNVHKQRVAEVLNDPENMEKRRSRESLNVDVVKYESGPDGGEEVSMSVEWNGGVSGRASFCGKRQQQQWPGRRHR
inactive: ibrutinib -0.022 | [1] -0.012 | ralimetinib 0.019 | [2] 0.005 | [3] 0.002 | [4] -0.01 | [5] 0.012 | [6] 0.028 | [7] -0.002 | [8] -0.017 | vemurafenib 0.003 | [9] 0.004 | barasertib -0.002 | [10] 0.012 | volasertib -0.04 | [11] 0 | [12] 0.019 | [13] -0.063 | saracatinib 0.015 | sotrastaurin -0.011

LARS (UniProt Q9P2J5)
Sequence of UniProt Q9P2J5 (Q9P2J5 whole entry, looked up): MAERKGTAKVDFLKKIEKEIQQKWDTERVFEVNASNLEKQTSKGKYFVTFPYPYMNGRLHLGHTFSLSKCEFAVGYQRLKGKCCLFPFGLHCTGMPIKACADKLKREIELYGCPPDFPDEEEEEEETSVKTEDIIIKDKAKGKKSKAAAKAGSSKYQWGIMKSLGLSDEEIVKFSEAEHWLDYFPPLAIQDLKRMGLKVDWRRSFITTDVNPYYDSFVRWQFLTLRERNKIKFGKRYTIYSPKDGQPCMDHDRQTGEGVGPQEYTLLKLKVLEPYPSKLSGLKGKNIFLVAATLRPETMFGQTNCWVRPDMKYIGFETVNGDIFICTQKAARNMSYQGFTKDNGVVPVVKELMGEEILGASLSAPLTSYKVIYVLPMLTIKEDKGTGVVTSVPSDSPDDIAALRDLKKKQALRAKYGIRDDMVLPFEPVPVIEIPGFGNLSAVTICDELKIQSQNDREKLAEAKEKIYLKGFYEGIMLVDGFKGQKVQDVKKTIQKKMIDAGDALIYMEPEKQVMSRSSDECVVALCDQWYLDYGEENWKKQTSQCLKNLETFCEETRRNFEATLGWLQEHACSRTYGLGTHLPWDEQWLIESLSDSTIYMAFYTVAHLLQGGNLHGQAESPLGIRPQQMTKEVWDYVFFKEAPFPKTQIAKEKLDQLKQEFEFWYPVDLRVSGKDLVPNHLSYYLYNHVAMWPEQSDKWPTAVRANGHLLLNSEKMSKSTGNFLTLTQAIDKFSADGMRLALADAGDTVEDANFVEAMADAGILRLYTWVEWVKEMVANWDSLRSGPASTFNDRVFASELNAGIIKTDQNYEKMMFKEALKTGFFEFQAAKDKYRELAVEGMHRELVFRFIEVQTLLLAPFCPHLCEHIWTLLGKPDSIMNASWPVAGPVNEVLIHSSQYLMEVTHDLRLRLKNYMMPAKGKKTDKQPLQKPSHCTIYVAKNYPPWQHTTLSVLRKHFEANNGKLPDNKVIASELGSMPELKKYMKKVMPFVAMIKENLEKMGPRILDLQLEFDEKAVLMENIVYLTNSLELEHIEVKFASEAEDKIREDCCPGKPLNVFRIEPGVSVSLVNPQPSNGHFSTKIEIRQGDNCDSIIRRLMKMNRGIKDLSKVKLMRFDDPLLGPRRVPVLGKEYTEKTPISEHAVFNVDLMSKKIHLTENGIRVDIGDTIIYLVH
inactive: ibrutinib -0.021 | [1] -0.003 | ralimetinib 0.023 | [2] 0.048 | [3] 0.021 | [4] -0.001 | [5] -0.017 | [6] -0.041 | [7] 0.029 | [8] 0.022 | vemurafenib -0.005 | [9] 0.006 | barasertib 0.006 | [10] -0.069 | volasertib -0.063 | [11] 0.045 | [12] 0.008 | [13] -0.058 | saracatinib -0.023 | sotrastaurin -0.002
